Results on 40 molecules are retold here after PubChem BioAssay (Tox21).

Results filed as inconclusive are left out. Values without a mark were called inactive. Active and inactive are the calls of the source. Calls follow the shape of the dose curve; as a rule, active = well fitted activation curve with a large enough effect in the signal ratio in the repeat runs (not every such curve was filed as active); inconclusive = weak or mixed curves, or effect the other way; inactive = no such curve, though single readings can be large or run the other way; the % refers to the signal ratio.
% is scaled to controls: 0 for no effect and ±100 for the full control effect.

Sequence of Glucocorticoid receptor (Homo sapiens) (P04150 whole entry, looked up): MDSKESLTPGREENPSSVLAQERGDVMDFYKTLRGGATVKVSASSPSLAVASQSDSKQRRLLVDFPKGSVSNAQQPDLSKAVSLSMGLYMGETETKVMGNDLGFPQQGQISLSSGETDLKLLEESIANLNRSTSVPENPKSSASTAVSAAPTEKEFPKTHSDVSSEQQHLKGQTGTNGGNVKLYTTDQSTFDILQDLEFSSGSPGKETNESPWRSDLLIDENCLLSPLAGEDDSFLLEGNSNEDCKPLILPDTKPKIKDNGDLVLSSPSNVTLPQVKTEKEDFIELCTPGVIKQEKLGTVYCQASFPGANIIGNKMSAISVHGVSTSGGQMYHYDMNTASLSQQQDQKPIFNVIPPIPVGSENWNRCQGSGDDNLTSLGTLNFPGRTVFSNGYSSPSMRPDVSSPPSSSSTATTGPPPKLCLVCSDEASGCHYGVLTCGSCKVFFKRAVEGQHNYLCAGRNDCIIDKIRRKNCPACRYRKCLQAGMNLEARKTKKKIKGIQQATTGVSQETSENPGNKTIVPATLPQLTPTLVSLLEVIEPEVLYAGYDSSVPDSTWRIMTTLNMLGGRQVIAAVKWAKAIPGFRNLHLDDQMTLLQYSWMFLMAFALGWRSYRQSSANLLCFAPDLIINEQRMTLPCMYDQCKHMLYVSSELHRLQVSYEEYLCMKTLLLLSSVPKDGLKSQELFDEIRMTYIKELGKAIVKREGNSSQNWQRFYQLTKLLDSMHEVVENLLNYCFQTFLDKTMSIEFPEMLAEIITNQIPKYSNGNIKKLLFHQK

The experiment concerns the target Glucocorticoid receptor (Homo sapiens) (UniProt P04150). Nature of the experiment: qHTS assay to identify small molecule agonists of the glucocorticoid receptor (GR) signaling pathway (AID 720691). The conditions noted are these: GR-bla HeLa, beta-lactamase reporter ratio, 18 h; series mostly up to 62.4 µM; activation: at the top concentration. From the text: U.S. Tox21 Program National Center for Advancing Translational Sciences [NCATS] NIH Chemical Genomics Center [NCGC] U.S. Environmental Protection Agency [EPA] National Institutes of Environmental Health Sciences [NIEHS] National Toxicology Program [NTP] U.S. Food and Drug Administration [FDA] Tox21 Assay Overview: The Glucocorticoid receptor (GR) is one of the members of the nuclear receptor family of ligand-dependent transcription factors. GR plays a critical role in carbohydrate, protein and lipid metabolisms and programmed cell death. CellSensor GR-bla HeLa cell line (Invitrogen) contains a beta-lactamase reporter gene under the control of the glucocorticoid response element stably integrated into HeLa cells, a cervical cancer cell line that expresses glucocorticoid receptor. The activation of the reporter gene under culture conditions can be detected by fluorescence intensity. This cell line has been used to screen the Tox21 10K compound library and to identify the compounds that activate the GR signaling.
Tox21 Assay Protocol Summary: The GR-bla HeLa cells were dispensed at 1500 cells/6 ul/well in 1536-well black wall/clear bottom plates using a Multidrop Combi (ThermoFisher Scientific, Waltham, MA) dispenser. After the assay plates were incubated at a 37 C/5% CO2 incubator for 4 hours, 23 nL of compounds dissolved in DMSO, positive controls or DMSO only was transferred to the assay plate by a pintool station (Kalypsys, San Diego, CA). The plates were incubated at 37 C for 18 hours. After 1 uL of LiveBLAzerTM B/G FRET substrate was added using a Flying Reagent Dispenser (Aurora Discovery, San Diego, CA), the plates were incubated at room temperature for 2 hours, and fluorescence intensity was measured by an Envision plate reader (PerkinElmer, Shelton, CT).
For the molecule `COC(=O)C(Cl)C(=O)OC`, the “activation” value is -2.87%.
For `NNC(=O)c1cccnc1`, the “activation” value was -1.3% [at 79.2 µM].
On the same count and under the same terms, next, `Cn1sc(Cl)cc1=O`: 0.801%; `CCCCN(N=O)C(=N)N[N+](=O)[O-]`: 2.74% [at 79.2 µM].
Turning to `Brc1ccc(Oc2ccccc2)cc1`, the outcome was inactive.
As to `c1ccc(C2CC2)c(OCC2=NCCN2)c1`, the “activation” value was -2.24%.
As to `c1ccc(CN2CCNCC2)cc1`, the “activation” value was 6.95% [at 213 µM].
On the same count and under the same terms, next, `CCCN(CCC)c1c([N+](=O)[O-])cc(S(C)(=O)=O)cc1[N+](=O)[O-]`: 6.46%; `O=S(=O)(O)C(F)(F)C(F)(F)C(F)(F)C(F)(F)F`: -5.57% [at 79.2 µM].
For `C[N+](C)(C)CCCl`, the “activation” value is 1.72% [at 79.2 µM].
For `COc1ccc(-c2ccccc2)cc1NNC(=O)OC(C)C`, the “activation” value is -5.21% [at 79.2 µM].
On to `Nc1nc(=S)[nH][nH]1`, for which the “activation” value was 0.0512%.
Still for that read-out and setting: with `ClCCCCBr` the figure was -0.613% [at 79.2 µM]; with `Brc1ccccc1`, -0.154%; with `C=C(C#N)CCC#N`, -0.583%.
For the molecule `Cc1ccccc1CCl`, the “activation” value was 3.17%.
Consider `CC(C)(Cl)[N+](=O)[O-]`, for which the “activation” value was -2.03% [at 79.2 µM].
Still for that read-out and setting: with `O=C1NCN(c2ccccc2)C12CCN(CCCOc1ccc(F)cc1)CC2` the figure was -4.39%; with `C=CC(=O)OC(C)(C)C`, -0.117%; with `C=CCOC(C)=O`, -3.3%.
On to `CC(C)N(C(=O)COc1nnc(C(F)(F)F)s1)c1ccc(F)cc1`, for which the “activation” value was 0.159%.
Take `O=C(CCl)c1ccc(Cl)cc1Cl`: the “activation” value was -17%.
As to `O=[Se]=O`, the “activation” value was -8.56%.
Turning to `CN1C(=O)NC(=O)C(C)(C2=CCCCC2)C1=O` (stereo not given), the result was inactive.
Turning to `CCOP(=S)(OCC)Oc1nc(Cl)c(Cl)cc1Cl`, the result was inactive.
Consider `O=NN1CCNCC1`, for which the “activation” value was -1.04% [at 79.2 µM].
As for `CO/N=C(/C(=O)OC)c1ccccc1COc1ccccc1C`, the “activation” value was -0.767%.
`CCCCCCCCCCOC(=O)c1ccccc1C(=O)OCCCCCCCCCC`: the “activation” value was 1.36%.
With `S=C=NCc1ccccc1`, the “activation” value was -0.374% [at 79.2 µM].
Same read-out and setting: next, `ClCC(Br)CBr` (stereo not given): -0.0634%; `CC(C)(C)c1cc([N+](=O)[O-])cc([N+](=O)[O-])c1O`: -3.1%.
Same read-out and setting: next, `CCOc1ccc(C(C)(C)COCc2cccc(Oc3ccccc3)c2)cc1`: -1.1%.
On the same count and under the same terms, with `Cl/C=C\C[N+]12CN3CN(CN(C3)C1)C2` the figure was 4.5%; with `O=C(O)COc1ccc(Cl)cc1`, 0.222%.
Take `CCCCCCCCOC(=O)c1ccc(C(=O)OCCCCCCCC)c(C(=O)OCCCCCCCC)c1`: the “activation” value was -1.23% [at 79.2 µM].
As for `c1cc2ccc3cccc4ccc(c1)c2c34`, the “activation” value is -5.78% [at 79.2 µM].
With `O=NN1CCCCCC1`, the “activation” value is -2.2%.
Take `O=S1OC[C@@H]2[C@H](CO1)[C@]1(Cl)C(Cl)=C(Cl)[C@@]2(Cl)C1(Cl)Cl` (stereo not given in full): the “activation” value is 4.9%.
As for `COC(=O)C(Br)CBr` (stereo not given), the “activation” value is 0.632%.
On to `COP(=S)(Oc1cc(Cl)c(Br)cc1Cl)c1ccccc1` (stereo not given), for which the “activation” value was -6.37%.
